{"source": "PubChem BioAssay AID602252", "about": "(Broad Institute, 2012)", "note": "The campaign covered roughly 300,000 compounds. About 2,700 (0.9%) were called active. What follows is part of a selection rich in actives, with near analogues and random picks from the rest. A number with no mark means an inactive call.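 The calls were made as follows: active = mean inhibition of at least 30% with at least half of replicates also reaching 30%; inconclusive = no clear call, values can overlap the other calls; inactive = the rest.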"}
{"biological_target": "Golgi-associated PDZ and coiled-coil motif-containing protein (Homo sapiens) (UniProt Q9HD26)", "assay": "untagged CAL PDZ binding inhibitors, primary screen, biochemical, fluorescence polarization, HTS (AID 602252);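 also: 0% = DMSO neutral control and 100% = excess unlabeled competitor peptide PRC23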", "settings": "purified CAL PDZ, TMR-peptide fluorescence polarization, 1 h; at 24.9 µM; stronger effect = higher value"}
{"smiles": "Cc1ccnc(-n2c(C)cc(/C=C3\\C(=O)NC(=S)N(C)C3=O)c2C)c1", "inhibition": "-1.9%"}
{"smiles": "CC(=NCC1CCCO1)c1c(O)n(-c2ccccc2)c(=O)[nH]c1=O", "note": "(stereo not given)", "inhibition": "-0.888%"}
{"smiles": "Cc1cc(C=C2C(=O)NC(=O)NC2=O)c(C)n1-c1ccncc1", "inhibition": "49.2% (active)"}
{"smiles": "CC1C(=O)OC2CCN3CC=C(COC(=O)C(C)(O)C1(C)O)C23", "note": "(stereo not given)", "inhibition": "56.3% (active)"}
{"smiles": "O=C(c1ccccc1)C(O)(CN1CCCCC1)c1ccccc1", "note": "(stereo not given)", "inhibition": "-5.06%"}
{"smiles": "Cc1ccc(-n2c(C)cc(/C=C3\\C(=O)NC(=O)N(C)C3=O)c2C)cc1C", "inhibition": "0.186%"}
{"smiles": "COc1ccccc1-n1c(O)c(C=NC2CC2)c(=O)[nH]c1=O", "inhibition": "-5.85%"}
{"smiles": "CCOC(=O)CC(SP1(=S)OCC2(CCCCO2)C(C2CCCCO2)O1)C(=O)OCC", "note": "(stereo not given)", "inhibition": "0.015%"}
{"smiles": "CCOC(=O)C1(c2ccccc2)CCN(CC(O)c2ccc(NC(C)=O)cc2)CC1", "note": "(stereo not given)", "inhibition": "-0.121%"}
{"smiles": "Cc1ccc(-n2c(O)c(C=NCC3CCCO3)c(=O)[nH]c2=O)c(C)c1", "note": "(stereo not given)", "inhibition": "62.7% (active)"}
{"smiles": "CC(=O)OC1C2(CC3N4C(=O)C5(CO)SSC4(CC31O)C(=O)N5C)OC(C)C(C)(C)C2=O", "note": "(stereo not given)", "inhibition": "1.68%"}
{"smiles": "CCC(C)(O)C(=O)OC1C(=O)OC2CC3C(C)=CC(=O)C(O)C3(C)C3C4(O)OCC23C1C(C)C4O", "note": "(stereo not given)", "inhibition": "-3%"}
{"smiles": "COC1C(O)C(C)OC(OC2CCC3(C=O)C(CCC4C3CCC3(C)C(C5=CC(=O)OC5)CCC43O)C2)C1O", "note": "(stereo not given)", "inhibition": "-0.006%"}
{"smiles": "CC=C(C)C(=O)OC1CCN2CC=C(COC(=O)C(O)(C(C)OC)C(C)(C)O)C12", "note": "(stereo not given)", "inhibition": "-2.7%"}
{"smiles": "CC12CCC(O)CC1CCC1C2CCC2(C)C(C(=O)CC(O)C(F)(F)F)CCC12", "note": "(stereo not given)", "inhibition": "-6.37%"}
